Measurements taken from ChEMBL document CHEMBL3988442, “University of Dundee, Small-Polar-MMV Screening Library” (2021).
Screen size: about 53,000 compounds; about 900 (1.7%) showed an effect of 50% or more. This is one part of a sample in which strong results are shown more often than they occur.

System: Mycobacterium tuberculosis
Test: Cornell - Phenotypic assay to identify agents that inhibit growth of Mycobacterium tuberculosis
Assay type: functional
Design: scale not given: direction of the effect not stated beside the values
Conditions: 10 mM as filed; unlikely as a test dose

First: Cc1c(Br)cccc1C(=O)Nc1cc(C(N)=O)n(C)c1
Second: CC(C)C(=O)Nc1cccc(OCC(=O)NCc2ccccc2F)c1
The “Percent Effect” value of the first is lower: 2.948% for the first, 6.908% for the second.

Compared with `COC(=O)c1occc1Cn1cc(Br)cn1`, `CCOc1ccccc1C(=O)NCCc1ccoc1` is higher in “Percent Effect” value: -5.91% for the first, 23.58% for the second.

Going from `COc1cccc2c1ccn2CCNC(=O)CC(C)C` to `COc1ccccc1C(=O)N1CC(=O)N(CC(C)C)CC(O)C1` (configuration not stated), the “Percent Effect” value rises from -27.68% to 11.6%.

Compared with `CCCn1nnnc1COc1ccc(C(=O)OC)cc1OC`, `CCc1ccc(C(=O)NCCNc2ncccn2)cc1` is lower in “Percent Effect” value: 7.789% for the first, -25.5% for the second.

First: Cc1noc(C)c1-c1cccc(C2CN(S(=O)(=O)N(C)C)CCO2)n1 (configuration not stated)
Second: CN(C)S(=O)(=O)N1CCOC(c2cccc(-c3cncnc3)n2)C1 (configuration not stated)
The “Percent Effect” value of the first is lower: 37.24% for the first, 50.13% for the second.

Compared with `COCC(=O)N1CCOC(c2cccc(-c3cncnc3)n2)C1` (configuration not stated), `CC(C)N1CCC(Cc2cncc(-c3cccc(C(=O)O)c3)n2)CC1` is lower in “Percent Effect” value: -11.99% for the first, -33.1% for the second.

Compared with `CCC(CN1CCCCC1)NC(=O)C1(c2cccc(F)c2)CC1.O=C(O)CC(O)(CC(=O)O)C(=O)O` (configuration not stated), `CC(C)NC(=O)N1CCN(Cc2ccccn2)CC2(CC(=O)N(C)C2)C1.O=C(O)C(F)(F)F.O=C(O)C(F)(F)F` (configuration not stated) is lower in “Percent Effect” value: 45.73% for the first, -0.1639% for the second.

First: CCOCC(O)CN1CCN(C(=O)c2ccc(N(C)C)nc2)CC1 (configuration not stated)
Second: CCOCC(O)CN1CCN(C(=O)c2ccncc2)CC1 (configuration not stated)
The “Percent Effect” value of the first is higher: 18.97% for the first, 18.36% for the second.

Going from `CCOCC(O)CN1CCN(C(=O)c2ccsc2)CC1` (configuration not stated) to `CCC(CC)C(=O)N1CCN(Cc2nc3ccccc3c(=O)[nH]2)CC1`, the “Percent Effect” value falls from 106.2% to 5.405%.

Compared with `CCOCC1CN(S(=O)(=O)Cc2ccccc2)Cc2nccn2C1` (configuration not stated), `COc1cccc(CC2CCCN2Cc2nccn2C)c1` (configuration not stated) is higher in “Percent Effect” value: 3.802% for the first, 13.47% for the second.

Going from `CC(C)c1ccc(C#N)c(N2CC(C)(C)[C@@](C)(O)C2)n1` to `Cn1c(=O)c2c(c3ccccc31)OC(C)(C)CC2`, the “Percent Effect” value falls from 23.89% to 17.08%.

First: COc1cccc(/C=C/CCN2CCCN(C(C)=O)CC2)c1
Second: COc1cccc(/C=C/CCN2CCN(S(C)(=O)=O)CC2)c1
The “Percent Effect” value of the first is lower: 68.14% for the first, 79.58% for the second.

Compared with `COc1cccc(NC(=O)CN2CCN(S(C)(=O)=O)CC2)c1`, `COc1cccc(C(C)N2CCN(S(C)(=O)=O)CC2)c1` (configuration not stated) is lower in “Percent Effect” value: 13.93% for the first, -32.99% for the second.

First: COc1cccc(S(=O)(=O)CCN2CCCN(C(C)=O)CC2)c1
Second: COc1cccc(/C=C/CCN2CCC(C(=O)N3CCCC3)CC2)c1
The “Percent Effect” value of the first is higher: 16.19% for the first, 9.134% for the second.

Compared with `Cc1cc(C)n(C2CN(c3ncnc4[nH]ccc34)C2)n1`, `COc1ccc(C2CN(c3cc(C)ncn3)CCN2C(C)=O)cc1` (configuration not stated) is higher in “Percent Effect” value: -54.22% for the first, -53.77% for the second.

Going from `CCn1cc(S(=O)(=O)NCC2(N3CCOCC3)CCCCC2)c(C)n1` to `Cc1cc(C)n(CC2CN(CC(=O)NC3(C#N)CCCC3)CCO2)n1` (configuration not stated), the “Percent Effect” value rises from -12.17% to -4.222%.

Compared with `N#CCCCOc1cccnc1NC(=O)CC1CCCCC1`, `O=C(NCCCOCC1CCCO1)c1cccnc1N1CCCC1` (configuration not stated) is higher in “Percent Effect” value: -14.31% for the first, 105.2% for the second.

Compared with `Cc1ccc(NC(=O)N2CCN(Cc3ccccn3)CC2)cc1Cl`, `NC(=O)c1cnc(NC2CCN(c3ccccn3)CC2)c(Cl)c1` is higher in “Percent Effect” value: -19.48% for the first, 18.4% for the second.

First: Cc1nc(CN(C)C2CCCN(c3ccccc3)C2)no1 (configuration not stated)
Second: Cc1cc(C(=O)N2CC[C@H]3[C@@H]2CCC(=O)N3c2ccccc2)no1
The “Percent Effect” value of the first is lower: -1.27% for the first, 0.08428% for the second.

First: COc1cccc2c3c(c(=O)[nH]c12)CCC(C)(C)O3
Second: COc1cccc2c3c(c(=O)n(C)c12)CCC(C)(C)O3
The “Percent Effect” value of the first is lower: 14.12% for the first, 52.61% for the second.

First: CSCCCNC(=O)C(c1ccccc1C)N(C)C (configuration not stated)
Second: CC(=O)Nc1cccc(OCCNC(=O)N(C)Cc2ccco2)c1
The “Percent Effect” value of the first is higher: 37.97% for the first, 2.051% for the second.

First: Cc1cc(N(C)CCC(O)c2ccccc2)n2nccc2n1 (configuration not stated)
Second: CC1c2cccn2CCN1C(=O)CCc1nc(-c2ccccc2)no1 (configuration not stated)
The “Percent Effect” value of the first is lower: -28.51% for the first, 50.68% for the second.

First: Cc1cc(C(F)(F)F)nc(CNc2cc(C)nc3cc(C)nn23)n1
Second: Cc1cc(N(C)C)nc(C2(C)CCCN2C(=O)c2cncnc2C)n1 (configuration not stated)
The “Percent Effect” value of the first is higher: 13.97% for the first, -9.352% for the second.

Going from `COc1cccc(C(=O)Oc2cc(=O)n3cccc(C)c3n2)c1` to `CCOCCC(=O)Nc1cccc(Oc2ccccn2)c1`, the “Percent Effect” value falls from 35.2% to -2.089%.

First: CC1c2cccn2CCN1C(=O)CCCc1nc(-c2ccco2)no1 (configuration not stated)
Second: CC1c2cccn2CCN1C(=O)CCc1nc(C2CC2)no1 (configuration not stated)
The “Percent Effect” value of the first is higher: 8.285% for the first, 7.661% for the second.

First: COC(=O)c1cc(OCC2CCC2)cc(C(=O)N[C@H]2CCCC[C@@H]2O)c1
Second: Cc1nc(C)c(C(=O)N2CCCC2(C)C(=O)NC2CCCC2)s1 (configuration not stated)
The “Percent Effect” value of the first is higher: 13.96% for the first, -2.69% for the second.

Going from `NC(=O)c1cnc(NC2CCC(c3ccccc3)CC2)c(Cl)c1` (configuration not stated) to `NC(=O)c1cnc(NC2CCN(c3ccccc3)CC2)c(Cl)c1`, the “Percent Effect” value falls from 57.03% to 48.08%.

Going from `O=S(=O)(c1cccnc1)N1CCN(Cc2nc(-c3ccco3)cs2)CC1` to `O=c1[nH]c(CN2CCN(CC(F)(F)F)CC2)nc2ccccc12`, the “Percent Effect” value falls from 31.36% to 9.356%.

First: Cc1nc(C)n(CC2CCCN(Cc3cccnc3)C2)n1 (configuration not stated)
Second: O=c1[nH]c(CCN2CCCC(Cn3cncn3)C2)nc2ccccc12 (configuration not stated)
The “Percent Effect” value of the first is lower: 6.124% for the first, 33.45% for the second.

First: CN(CCC(F)(F)F)Cc1nc2ccccc2c(=O)[nH]1
Second: CN(CCc1nc2ccccc2c(=O)[nH]1)CCC(F)(F)F
The “Percent Effect” value of the first is lower: 7.133% for the first, 95.2% for the second.

Compared with `CCOCCN1CCN(CCc2nc3ccccc3c(=O)[nH]2)CC1`, `O=c1[nH]c(CCN2CCN(CC(F)(F)F)CC2)nc2ccccc12` is lower in “Percent Effect” value: 106.8% for the first, 106.7% for the second.

First: Cn1nc2c(cc1=O)CN(CCc1nc3ccccc3c(=O)[nH]1)CC2
Second: CN(CCC(F)(F)F)c1nc2ccccc2c(=O)[nH]1
The “Percent Effect” value of the first is higher: 8.475% for the first, -4.598% for the second.

Compared with `O=C(c1sccc1-n1cnnn1)N1CCC(Cc2ccccc2)CC1`, `O=C(c1cscn1)N1CC[C@H]2[C@@H]1CCC(=O)N2c1ccccc1` is higher in “Percent Effect” value: 28.81% for the first, 102.6% for the second.

Compared with `CCOC1Sc2nnc(C)n2N=C1c1ccc(F)cc1` (configuration not stated), `CC(C)C[C@H](N)COc1cccc(F)c1Oc1cccc(Cl)c1` is higher in “Percent Effect” value: 27.03% for the first, 106.7% for the second.

First: Cn1cc(N2C(=O)CC[C@@H]3[C@H]2CCN3C(=O)c2cscn2)cn1.O=C(O)C(F)(F)F
Second: CN(C)C(=O)[C@@H]1CCO[C@@H]2CCN(CCc3ccccc3)C[C@@H]21.O=C(O)C(F)(F)F
The “Percent Effect” value of the first is higher: 15.97% for the first, 4.406% for the second.

First: CCc1noc(CN(Cc2ccc3c(c2)OCO3)C2CCCC2)n1
Second: Cc1noc(CN(Cc2ccc3c(c2)OCO3)C2CCCC2)n1
The “Percent Effect” value of the first is lower: 1.573% for the first, 4.979% for the second.

Going from `Cc1nnc(CN(Cc2ccccc2Br)C2CC2)o1` to `Cc1nnc(CN(Cc2cccc(Br)c2)C2CC2)o1`, the “Percent Effect” value falls from 42.91% to 22.14%.

First: Cc1nnc(CN(Cc2ccc3c(c2)OCO3)C2CCCCC2)o1
Second: Cc1nnc(CN(Cc2ccc3c(c2)OCO3)C2CCC(C)CC2)o1 (configuration not stated)
The “Percent Effect” value of the first is higher: 52.33% for the first, 50.97% for the second.

First: O=C(CCn1cc(Cl)cn1)N1CCN(CC2CC2)[C@@H]2CS(=O)(=O)C[C@@H]21
Second: CCc1ccc(CN(C(=O)CCn2cc(S(N)(=O)=O)cn2)C2CC2)cc1
The “Percent Effect” value of the first is lower: -27.81% for the first, -10.53% for the second.

Going from `O=C(CC1CCc2ccccc21)N1CCC(C(=O)O)(n2ccnc2)CC1` (configuration not stated) to `CN(C)C(=O)[C@@H]1CCO[C@@H]2CCN(Cc3ccccc3)C[C@@H]21.O=C(O)C(F)(F)F`, the “Percent Effect” value rises from -2.815% to 104.8%.

First: O=C(NCc1ccnc(OCC2CC2)c1)C1COc2ccccc2O1 (configuration not stated)
Second: CNS(=O)(=O)c1ccc(C(=O)NC2CCOc3ccccc32)o1 (configuration not stated)
The “Percent Effect” value of the first is higher: 12.77% for the first, 7.684% for the second.

Compared with `CC(C)C[C@H](N)COc1cccc(F)c1Oc1ccc(Cl)cc1`, `Cc1ccc(Oc2c(F)cccc2OC[C@@H](N)CC(C)C)cc1` is lower in “Percent Effect” value: 107.4% for the first, 106.4% for the second.

Compared with `CNCc1cc(F)ccc1Oc1ccc(Cl)cc1`, `CC(C)C[C@H](N)COc1cccc(F)c1Oc1ccccc1` is higher in “Percent Effect” value: -16.87% for the first, 5.347% for the second.

Going from `CCNCCOc1ccc(-c2cc(N)nc3[nH]ccc23)cc1` to `Cc1ccc(C)n1-c1ccc(C(=O)NCCNc2ncccn2)cc1`, the “Percent Effect” value rises from 21.99% to 76.43%.

Going from `COc1c(C)cnc(CN2CCCC2c2noc(C)n2)c1C` (configuration not stated) to `CCCc1noc(CN2CCCC2c2ccsc2)n1` (configuration not stated), the “Percent Effect” value rises from -16.92% to 52.86%.

Compared with `CCCC1(CO)CCCN(c2ncnc3c2c(C)nn3C)C1` (configuration not stated), `Cc1nn(CCNc2ncnc3c2NC(=O)CN3)c(C)c1Cl` is higher in “Percent Effect” value: -13.93% for the first, 45.57% for the second.

Compared with `Cc1cccc(-c2ccc(C(=O)N3CCN(C(C)C)CC3)c(=O)[nH]2)c1`, `CC(C)OCCC(=O)NS(=O)(=O)N1CCOc2ccccc21` is higher in “Percent Effect” value: 26.41% for the first, 29.29% for the second.

Going from `CC(C)c1nnc2sc(CC3CN(Cc4ccccc4)CCO3)nn12` (configuration not stated) to `CN(C)C(=O)[C@@H]1CCO[C@@H]2CCN(Cc3ccc4c(c3)OCO4)C[C@@H]21.O=C(O)C(F)(F)F`, the “Percent Effect” value falls from -19.21% to -46.82%.

First: CC(C)COCCCNC(=O)c1cccnc1N1CCOCC1
Second: O=C(NCCCOCC1CCCO1)c1cccnc1N1CCOCC1 (configuration not stated)
The “Percent Effect” value of the first is higher: 3.314% for the first, -37.06% for the second.

Going from `O=C(NCCNc1ncccn1)c1ccc(Br)cc1` to `CCCc1noc(CCC(=O)N2CCCC2c2ccsc2)n1` (configuration not stated), the “Percent Effect” value rises from -16.37% to 22.08%.

Going from `COc1cc(N2CCC3(CCN(Cc4csc(C)n4)C3)CC2)ncn1.O=C(O)C(F)(F)F` to `Cc1nnc(CN2CCCC2c2ccsc2)o1` (configuration not stated), the “Percent Effect” value falls from 24.59% to 14.43%.
